Columns and labels:
Assay in all cases: PBM binding z-score (relative to random genomic background probes); higher = stronger binding; sequences stand for … in GC…GCGATTGACAGCGTAGAATGAAGG
[1] = test system: RARb homodimer (NR concentration 270 nM)
In short: (§1)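 Scanned fluorescence from custom Agilent 4×180K protein-binding microarrays was regression-normalized. Binding z-scores use random background probes as reference. Ligand-free nuclear receptor dimers were incubated on the arrays for 1 h and detected with antibodies against each partner (one per run).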

[2] = test system: RARg:RXRa (NR concentration 270 nM, RXRa partner concentration 90 nM)
In short: as §1

[3] = test system: RARg homodimer (NR concentration 270 nM)
In short: as §1

[4] = test system: RXRa DBDmut IVT, anti-RXR (DBD mutation: RXRa K156A/R161A, NR concentration 90 nM)
In short: as §1

[5] = test system: RXRa homodimer (NR concentration 180 nM)
In short: as §1

[6] = test system: THRa:RXRa (NR concentration 90 nM, RXRa partner concentration 90 nM)
In short: as §1

[7] = test system: THRa homodimer (NR concentration 90 nM)
In short: as §1

[8] = test system: VDR homodimer (NR concentration 270 nM)
In short: as §1

Sequence	PBM binding z-score [1]	PBM binding z-score [2]	PBM binding z-score [3]	PBM binding z-score [4]	PBM binding z-score [5]	PBM binding z-score [6]	PBM binding z-score [7]	PBM binding z-score [8]
GGATCGAGGGCAAGTTGATAGCAGAGTTTGATGG	1.54	1.6	1.96	1.95	0.72	1.26	0.374	2.06
GCTAGCAGGCCATTTGGGTCACTAAATGACGGGC	1.76	0.89	1.18	-0.318	0.776	1.68	0.196	0.0959
CCTTACGGGTCAAGGTTTTAGCACGGGTGGTACG	3.11	4.62	4.4	0.499	5.16	2.51	0.113	0.742
GCGACTGGAGCAAAGCAGGTTACCATAAGGTTGG	0.0117	-0.319	-0.395	-0.723	0.0642	1.75	-0.495	-0.492
TCATATAGGTAATGCAGGTGAAAGTCGGCATCTA	0.531	0.489	0.438	1.04	0.993	1.1	0.297	0.176
CCAGACAGGTGACAGGTAACTCAGTCTGGTACGC	0.331	0.209	0.537	-0.242	0.665	0.126	-0.089	-0.0347
CGAACGAGGGCATTAGTTGATAGCAAATGCCGAT	0.501	0.774	1.37	2.96	0.438	0.5	-0.321	1.64
